KCNH2 3.1 inh = inhibitors of human KCNH2 3.1 potassium channel isoform; U2OS KCNH2 3.1, thallium flux FluxOr; hits give low values; activity change, % (tested at about 1.8 µM); actives 0.95% (n = 340,000); AID 720553;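 active means maximum activity change below -70%; inconclusive means maximum activity change from -70% to -50%; inactive means maximum activity change above -50%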;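 further: thallium influx rate constant from kinetic fluorescence after stimulation buffer; on the % scale 0 is the no-effect control and ±100 the full control effect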
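FluxOr-based Tl+ influx in U2OS cells transduced with KCNH2 3.1 virus; rate constants normalized to DMSO controls.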
ClpP mod = qHTS Assay for Activators of ClpP | purified B. subtilis ClpP, FRET peptide cleavage, 20 min | ATP-dependent Clp protease proteolytic subunit (Bacillus subtilis (strain 168)), P80244 | AID 651965, 2013 | Potency, µM (titrated, usually from 57.5 µM), without a hit: at the highest dose activity change, negative = active | actives 1.9% (n = 340,000); active means well fitted falling curve with a large enough effect; inconclusive means small, poorly fitted or top-dose-only effect; inactive means no such curve, though single readings can be large or run the other way; further: potency means the concentration at half of the fitted maximal effect; the source files actives as falling curves though it sought activators and does not explain the sign; nearly all actives have a fitted effect of over 65% in size
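Purified B. subtilis ClpP, 10 microg/mL final in Tris/HCl pH8 with KCl, BSA, glycerol and Tween-20, cleaved an Abz/nitrotyrosine-quenched decapeptide. Fluorescence (ex 320, em 430) was read at 0 and 20 min at room temperature. Delta was normalized to 5.8 microM ADEP and DMSO/no-enzyme controls.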
LDHA block = LDHA (human) enzyme inhibition; activity change, % (values are at about 110 or 230 µM); purified LDHA, NADH/diaphorase-resazurin fluorescence; hits give low values; P00338; actives 0.15% (n = 480,000); in the data active means activity change below about -30%; inconclusive means mostly about -25% to -30%;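 further: plate controls were DMSO wells for no effect and wells without enzyme for full effect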
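Human LDH5 (2 nM) was incubated with 0.06 mM NADH and 0.2 mM pyruvate for 5 min at room temperature in Tris pH 7.4. Remaining NADH was coupled through diaphorase/resazurin, and resorufin fluorescence was read at 0 and 20 min.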
BCR signal inh = chronic active BCR signaling inhibition | actives 0.05% (n = 340,000) | ABC-DLBCL IkBa-CBG/CBR reporter, luminescence ratio, 4 h | Potency, µM (top dose mostly 46.1 µM), inactives show at the top dose activity change, negative = inhibition, usual class: inhibitors; active means well fitted inhibition curve with a large enough effect in the signal ratio, with a control signal flat, not every such curve was filed as active; inconclusive means small, poorly fitted or top-dose-only effect, or effect the other way, or a change in a side signal; the % refers to the signal ratio;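 further: potency means the concentration at half of the fitted maximal effect; plate controls were basal doxycycline-induced cells for no effect and cells given 10 µM MG132 for full effect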
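Concentration-response series (up to 46 uM) were applied to TMD8 dual-reporter cells for 4 h at 37C with doxycycline. Green/red ratio, after filter-overlap correction, defined %Activity; red signal alone was normalised to basal cells and zero luminescence.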
KCNH2 WT inh = inhibitors of human wildtype KCNH2 potassium channel; Q12809; U2OS, BacMam KCNH2, thallium flux FluxOr; hits give low values; activity change, % at 1.84 µM; actives 0.37% (n = 340,000); AID 720551;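 active means maximum activity change below -70%; inconclusive means maximum activity change between -70% and -50%; inactive means maximum activity change above -50%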; further: on the % scale 0 is the no-effect control and ±100 the full control effect
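U2OS cells were transduced with wild-type KCNH2 virus (2.03 x 10^8 / mL) for 4 h at room temperature, then cultured overnight at 37 C. Thallium flux was read with FluxOr dye. Rate constants were normalized to DMSO controls.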
ALOX12 inh = inhibitors of human 12S-lipoxygenase ALOX12; Potency, µM (titrated, usually from 108 µM), without a hit: top-dose activity change, negative = inhibition, actives largely listed as inhibitors; AID 1671190; actives 1.1% (n = 580,000); purified 12hLO, xylenol orange hydroperoxide absorbance; active means well fitted inhibition curve with a large enough effect; inconclusive means small, poorly fitted or top-dose-only effect, or another doubt; inactive means no such curve, though single readings can be large or run the other way; further: potency means the concentration at half of the fitted maximal effect; on the % scale 0 is the no-effect control and ±100 the full control effect
Target sequence (P18054 whole entry, looked up): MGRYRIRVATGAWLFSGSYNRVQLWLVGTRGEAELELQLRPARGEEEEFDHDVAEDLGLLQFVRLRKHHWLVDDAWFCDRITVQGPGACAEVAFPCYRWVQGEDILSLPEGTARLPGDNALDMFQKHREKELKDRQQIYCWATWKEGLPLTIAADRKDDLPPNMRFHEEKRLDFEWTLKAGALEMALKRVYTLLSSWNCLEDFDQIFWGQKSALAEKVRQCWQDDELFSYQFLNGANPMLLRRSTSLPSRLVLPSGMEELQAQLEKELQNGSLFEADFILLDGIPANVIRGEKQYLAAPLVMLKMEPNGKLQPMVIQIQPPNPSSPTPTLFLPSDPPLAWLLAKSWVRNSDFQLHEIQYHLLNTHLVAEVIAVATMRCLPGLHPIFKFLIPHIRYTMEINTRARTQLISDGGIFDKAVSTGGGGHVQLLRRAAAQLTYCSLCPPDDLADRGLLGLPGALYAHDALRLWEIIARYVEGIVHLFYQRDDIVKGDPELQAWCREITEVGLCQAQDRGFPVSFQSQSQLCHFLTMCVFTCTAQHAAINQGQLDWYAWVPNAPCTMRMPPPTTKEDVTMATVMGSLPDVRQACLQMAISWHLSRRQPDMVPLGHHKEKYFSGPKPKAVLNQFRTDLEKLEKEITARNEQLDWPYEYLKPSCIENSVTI
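Hydroperoxide product was detected by ferrous iron/xylenol orange as the 573 to 405 nm absorbance ratio. Arachidonic acid at 40 uM (final) was turned over for 30 min at room temperature by 150 nM human 12hLO, pH 7.0 Hepes buffer, after 15 min compound preincubation.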
* = called active by the depositor; ? = inconclusive; . = no result given; ! = a repeat was not active; [ ] = dose if it differs, or a comment. Rows were chosen to be rich in hits. Some 3% of all compounds tested hit in one or more screens of this group.

SMILES | KCNH2 3.1 inh | ClpP mod | LDHA block | BCR signal inh | KCNH2 WT inh | ALOX12 inh
O=C(NCCC1CCN(C(=O)Nc2ccccc2F)CC1)c1ccccc1F | . | . | . | . | . | 0%
CCOc1ccccc1CNC(=O)c1cc2oc3ccccc3c2n1CC | -10 | 32µM*! | -5 | 15% | 0 | -12%
COc1ccc2c(CCNC(=O)C3CCN(c4nc(Cl)nc5nc[nH]c45)CC3)c[nH]c2c1 | . | . | 4 | . | . | ?
COC(=O)CN1C(=S)N(c2ccc(Cl)cc2)C(=O)C1CC(=O)Nc1ccc(Cl)cc1 (stereo not given) | -3 | 0% | 2 | ? | -6 | 35µM*
COc1ccc(-c2oc3ncnc(N)c3c2-c2ccccc2)cc1 | 3 | 35µM* | -7 | ? | -8 | 0%
CCC/C=C/c1ccc(CN2C(C(C)C)C(=O)N(Cc3cn(Cc4ccco4)nn3)CCS2(=O)=O)cc1 (stereo not given) | -30 | 0% | 1 | . | 3 | 45µM*
CCCc1cc(N2CCCC2)n2nc(C)c(-c3ccccc3)c2n1 | -6 | 32µM* | 0 | ? | -5 | 4%
CCCCOc1ccc(C(=O)NC(=S)NCCCO)cc1Br | . | . | 2 | . | . | 7.9µM*
O=C(NNC(=O)C1CC1c1ccccc1)Nc1ccccc1 (stereo not given) | 10 | 28µM* | -2 | ? | -1 | 16%
Cc1ccc(CNC(=O)CSc2nc3ccccc3[nH]2)cc1 | 3 | 0% | 1 | -1% | -8 | 0%
Cc1ccc(SCC(=O)NCC(C)C)cc1 | 5 | 2% | -2 | -5% | -3 | -20%
COc1cccc(CN2CCC(C)CC2)c1OC | . | . | -3 | . | . | ?
CC1(C)CC(=O)C2=C(C1)c1c(ccc3ccccc13)NC2c1cc([N+](=O)[O-])cc([N+](=O)[O-])c1O (stereo not given) | 3 | . | -4 | 0% | 0 | 40µM*
CCC(=O)Nc1ccc(N2CCOCC2)c(S(=O)(=O)Nc2ccc(Cl)cc2)c1 | 1 | 0% | -5 | 3% | 7 | ?
COc1ccc(CC(=O)N2CCN(c3ccccn3)CC2)cc1OC | 1 | 22µM* | -4 | 0% | -11 | 5%
CCOc1ccc2[nH]c(=O)c(C(c3nnnn3C3CCCCC3)N3CCN(C)CC3)cc2c1 (stereo not given) | 9 | 25µM* | -3 | 3% | 10 | 0%
CCCC(C)NC(=O)c1cc(Br)c(Br)s1 (stereo not given) | . | . | 10 | . | . | ?
CCC(C)NC(=O)CN1C(=O)NC2NC(=O)NC21 (stereo not given) | 6 | 1% | -3 | -6% | 9 | -3%
CCCCCCCN1C(N(C)C)=NC[C@@H]1Cc1ccccc1 | -90* | 1% | -7 | ? | -42 | -2%
Cc1ccc(C)c(-c2csc(NC(=O)CN(C)CC(=O)Nc3ccccc3C(F)(F)F)n2)c1 | . | . | -5 | . | . | -2%
S=c1[nH]cc2cnccn12 | 0 | -11% | -1 | . | -16 | 8.9µM*
CC1Sc2ccc(C(=O)NNC(=O)CSc3cccc4cccnc34)cc2NC1=O (stereo not given) | . | . | 1 | . | . | 7.9µM*
CC(C)C(=O)Nc1ccc2[nH]cc(C(C(=O)O)N3CCN(Cc4ccccc4)CC3)c2c1 (stereo not given) | . | . | 4 | . | . | 6%
O=C(Nc1ccc(-c2ccccc2)cc1)c1ccccc1Cl | . | . | 1 | . | . | 13%
COc1ccc([S+](=O)([O-])N2CCC3(CC2)OCCN(c2ccc(F)cc2)C3=O)cc1 | . | . | . | . | . | -13%[176 µM]
CCc1ccc(NC(=O)Cc2nc(-c3[nH]c(C)c(C(=O)OC)c3C)cs2)cc1 | . | . | -9 | . | . | ?
COc1ccc(N2CCN(C(C)C(=O)N3CCCC3)CC2)cc1 (stereo not given) | 10 | . | -38* | 0% | 1 | -26%

Screens: PubChem, National Center for Advancing Translational Sciences (NCATS)
